Growth data for 17 molecules are collected here from PubChem BioAssay (NCI).

Molecules are shown by their SMILES. The panel holds about 83,000 compounds, 20% with a hit somewhere; the sample as a whole holds those more often.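 The test compound was applied at a single concentration to cells in 96-well plates for 48 hours, and percent growth was recorded.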 Unmarked numbers belong to inactive results. Active and inactive are the calls of the source. How the source made its calls: active means growth percent below 10; inactive means the rest.

Common to all, as to experiment: NCI-60 one-dose screen, 48 h (100 = growth as untreated, 0 = no growth, -100 = all killed)
The subject of one assay is SR leukemia. The note with it: 10 µM unless noted.
The subject of a further assay is OVCAR-8 ovarian. The conditions noted are these: 10 µM unless noted.
The next assay deals with OVCAR-5 ovarian. The note with it: 10 µM unless noted.
In another assay the test system is OVCAR-4 ovarian. The conditions noted are these: 10 µM unless noted.
In a further assay the test system is SK-OV-3 ovarian. The note with it: 10 µM unless noted.
The test system of the next assay is IGROV1 ovarian. The note with it: 10 µM unless noted.
A further assay deals with OVCAR-3 ovarian. The note with it: 10 µM unless noted.
A further assay has as its system HS 578T breast. The conditions noted are these: 10 µM.
For the next assay, the system named is NCI/ADR-RES ovarian. The note with it: 10 µM unless noted.
Another assay has as its system RPMI-8226 leukemia. The note with it: 10 µM unless noted.

Regarding `CCc1ccc(C2=C(O)C(=O)C(c3ccc(CC)cc3)=C(O)C2=O)cc1`, the growth with SR leukemia was -18.5% (active); in the assay with OVCAR-8 ovarian, -59% (active); with OVCAR-5 ovarian it was -0.569% (active); with OVCAR-4 ovarian, -0.208% (active); in the assay with SK-OV-3 ovarian, -9.04% (active); with IGROV1 ovarian it was -36.3% (active). Further, the values for the growth in the assay with OVCAR-3 ovarian, in the assay with HS 578T breast and with NCI/ADR-RES ovarian were -47.2% (active), -21.6% (active) and -18.5% (active), respectively.
As for `Oc1ccc(/C=N/Nc2nnc(N/N=C/c3ccc(O)cc3O)c3ccccc23)c(O)c1`, the growth in the assay with SR leukemia is -26.1% (active); with OVCAR-8 ovarian, -60% (active); in the assay with OVCAR-5 ovarian, 1.16% (active); in the assay with OVCAR-4 ovarian, -9.22% (active); with SK-OV-3 ovarian, -15.4% (active); in the assay on IGROV1 ovarian, -2.51% (active). Besides, the growth in the assay with OVCAR-3 ovarian was -34.1% (active); in the assay on HS 578T breast, -76.8% (active); in the assay with NCI/ADR-RES ovarian, -11.1% (active).
Take `Cc1cnc(Nc2ccc(OCCN3CCCC3)cc2)nc1Nc1cccc(S(=O)(=O)NC(C)(C)C)c1`: the growth in the assay on SR leukemia is -11.4% (active); in the assay with RPMI-8226 leukemia, -33.8% (active); in the assay with OVCAR-8 ovarian, 3.89% (active); with OVCAR-5 ovarian it was 7.41% (active); with OVCAR-4 ovarian, 26.3%; in the assay with SK-OV-3 ovarian, -86.8% (active). In addition, the growth in the assay with IGROV1 ovarian was -11.8% (active); with OVCAR-3 ovarian, 28.2%; in the assay with NCI/ADR-RES ovarian, 30.5%.
Consider `CC(=Nc1ccccc1)C1=C(O)C(Cc2ccccc2)NC1=O` (configuration not stated), for which the growth was -12% (active) in the assay on SR leukemia; -50.4% (active) in the assay on OVCAR-8 ovarian; 18.9% in the assay on OVCAR-5 ovarian; 39.6% with OVCAR-4 ovarian; 16.8% in the assay on SK-OV-3 ovarian; 6.28% (active) in the assay on IGROV1 ovarian. The growth is -42.4% (active) in the assay on OVCAR-3 ovarian, -15.3% (active) in the assay on HS 578T breast and -8.97% (active) in the assay on NCI/ADR-RES ovarian.
On to `CNC(=O)CN1CCC(Oc2cc3c(Nc4cccc(Cl)c4F)ncnc3cc2OC)CC1`, for which the growth was 63.8% in the assay with SR leukemia; 70.9% in the assay on RPMI-8226 leukemia; 45.6% in the assay with OVCAR-8 ovarian; 25.3% with OVCAR-5 ovarian; 70.5% in the assay with OVCAR-4 ovarian; -22.4% (active) in the assay with SK-OV-3 ovarian. Besides, the figures for the growth in the assay on IGROV1 ovarian, with OVCAR-3 ovarian and in the assay on NCI/ADR-RES ovarian were -25.2% (active), 46.3% and 56.6%, respectively.
For the molecule `CC(=O)OCCC/C(=C\c1ccc2ccccc2c1)[N+](=O)[O-]`, the growth in the assay with SR leukemia is -33.8% (active); in the assay with OVCAR-8 ovarian, -91.3% (active); in the assay on OVCAR-5 ovarian it was -93.2% (active); in the assay on OVCAR-4 ovarian, 11.1%; in the assay on SK-OV-3 ovarian, 57.9%; in the assay on IGROV1 ovarian, -82.3% (active). Besides, the growth is -96.6% (active) in the assay on OVCAR-3 ovarian, -40% (active) with HS 578T breast and -7.25% (active) with NCI/ADR-RES ovarian.
With `CCN(CC)CCNc1ccc(N=Nc2cnc3ccccc3c2)c2ccccc12`, the growth in the assay on SR leukemia is -53.1% (active); in the assay with OVCAR-8 ovarian it was -90.1% (active); with OVCAR-5 ovarian it was -86.6% (active); with OVCAR-4 ovarian, -25.3% (active); in the assay on SK-OV-3 ovarian it was -77.2% (active); with IGROV1 ovarian it was -92.8% (active). The growth was -73.2% (active) with OVCAR-3 ovarian, -73.9% (active) with HS 578T breast and -40% (active) in the assay on NCI/ADR-RES ovarian.
For the molecule `CCCC(=O)OCC1OC(n2cnc3c(=S)nc[nH]c32)C(OC(=O)CCC)C1OC(=O)CCC` (configuration not stated), the growth with SR leukemia is 24%; in the assay on OVCAR-8 ovarian it was -8.32% (active); with OVCAR-5 ovarian, 46.2%; in the assay with OVCAR-4 ovarian, 31.3%; in the assay on SK-OV-3 ovarian, 21%; in the assay on IGROV1 ovarian it was 14.7%. Also, the results for the growth in the assay with OVCAR-3 ovarian, in the assay with HS 578T breast and in the assay with NCI/ADR-RES ovarian were 22.7%, 47.7% and 48.3%, respectively.
For the molecule `CN(c1ncccc1CNc1nc(Nc2ccc3c(c2)CC(=O)N3)ncc1C(F)(F)F)S(C)(=O)=O`, the growth was -6.03% (active) in the assay with SR leukemia; -7.65% (active) in the assay on RPMI-8226 leukemia; 4.96% (active) in the assay on OVCAR-8 ovarian; 7.36% (active) with OVCAR-5 ovarian; -7.63% (active) in the assay with OVCAR-4 ovarian; 5.63% (active) in the assay with SK-OV-3 ovarian. Further, the growth was 7.61% (active) in the assay with IGROV1 ovarian, 15.1% in the assay with OVCAR-3 ovarian and 56.2% with NCI/ADR-RES ovarian.
As to `CC[C@H](CO)Nc1nc(NCc2ccccc2)c2ncn(C(C)C)c2n1`, the growth in the assay with SR leukemia was 7.1% (active); in the assay with RPMI-8226 leukemia, 85.5%; in the assay on OVCAR-8 ovarian it was 63.8%; with OVCAR-5 ovarian it was 50.9%; with OVCAR-4 ovarian, 73.2%; with SK-OV-3 ovarian, 102%. In addition, the growth was 49% in the assay on IGROV1 ovarian, 65.2% in the assay on OVCAR-3 ovarian and 71.4% in the assay with NCI/ADR-RES ovarian.
Take `COc1cc2ncnc3c2cc1OCCCCCN(C)Cc1ccc(Br)cc1N3`: the growth was 21.6% in the assay with SR leukemia; 64.1% with RPMI-8226 leukemia; 41.9% with OVCAR-8 ovarian; 50.1% in the assay with OVCAR-5 ovarian; 42% with OVCAR-4 ovarian; -4.09% (active) in the assay with SK-OV-3 ovarian. Besides, the growth in the assay with IGROV1 ovarian is -8.59% (active); in the assay on OVCAR-3 ovarian, 46.9%; in the assay on NCI/ADR-RES ovarian, 46.7%.
In the case of `COc1cc(OC)c(C(=O)/C=C/c2cc3c(cc2OCc2ccccc2)OC(C)(C)CC3)cc1CC=C(C)C`, the growth in the assay on SR leukemia was 11.6%; with OVCAR-8 ovarian it was 1.96% (active); in the assay on OVCAR-5 ovarian, 64.7%; with OVCAR-4 ovarian it was 44.7%; in the assay with SK-OV-3 ovarian, 78.6%; in the assay on IGROV1 ovarian, 66.5%. The growth with OVCAR-3 ovarian is 19.2%; in the assay on HS 578T breast, 69.6%; with NCI/ADR-RES ovarian, 51.9%.
As to `COc1cccc(Nc2ncnn3ccc(CN4CC[C@@H](N)[C@H](O)C4)c23)c1`, the growth in the assay with SR leukemia was 20.1%; in the assay with RPMI-8226 leukemia, 65.7%; in the assay on OVCAR-8 ovarian it was 27.5%; in the assay with OVCAR-5 ovarian, 25.5%; in the assay on OVCAR-4 ovarian, 61%; in the assay on SK-OV-3 ovarian it was -41.4% (active). Besides, the growth with IGROV1 ovarian is -19% (active); with OVCAR-3 ovarian, 44.1%; with NCI/ADR-RES ovarian, 19.4%.
Consider `Clc1ccc(/C=C/c2cc(N3CCOCC3)c3cc(Cl)c(Cl)cc3n2)cc1`, for which the growth was 59.4% in the assay on SR leukemia; -40.9% (active) in the assay with RPMI-8226 leukemia; 100% with OVCAR-8 ovarian; 105% in the assay with OVCAR-5 ovarian; 101% with OVCAR-4 ovarian; 105% in the assay on SK-OV-3 ovarian. For the same molecule, the growth in the assay on IGROV1 ovarian is 94.3%; in the assay on HS 578T breast, 102%; in the assay with NCI/ADR-RES ovarian, 90.2%.
`Nc1nc(=S)c2ncn(C3OC(COC(=O)c4ccc(Cl)cc4)C(OC(=O)c4ccc(Cl)cc4)C3OC(=O)c3ccc(Cl)cc3)c2[nH]1` (configuration not stated): the growth was 72.8% with SR leukemia; 129% in the assay on OVCAR-8 ovarian; 91.9% in the assay with OVCAR-5 ovarian; 86.2% with OVCAR-4 ovarian; 43.5% in the assay with SK-OV-3 ovarian; 93.5% in the assay with IGROV1 ovarian. The growth is 81% with OVCAR-3 ovarian, -29% (active) in the assay with HS 578T breast and 103% in the assay on NCI/ADR-RES ovarian.
As to `Nc1nc(N)c2cc(CNc3ccc(C(=O)NC(CC(=O)O)C(=O)O)cc3)ccc2n1` (configuration not stated), the growth is 13.8% in the assay with SR leukemia; -13.2% (active) in the assay on OVCAR-8 ovarian; 30.1% with OVCAR-5 ovarian; 50.8% in the assay on OVCAR-4 ovarian; 47.4% in the assay on SK-OV-3 ovarian; 38.7% with IGROV1 ovarian. Moreover, the growth is 50.5% with OVCAR-3 ovarian, -20.2% (active) in the assay on HS 578T breast and 17.3% in the assay on NCI/ADR-RES ovarian.
Consider `Cc1nn(-c2ccccc2)c2c1N=c1s/c(=C\c3cn(-c4ccccc4)nc3-c3ccc(Cl)cc3)c(=O)n1C(C)N2` (configuration not stated), for which the growth in the assay on SR leukemia was 123%; with RPMI-8226 leukemia, 49%; with OVCAR-5 ovarian it was 101%; with OVCAR-4 ovarian, 93.2%; with SK-OV-3 ovarian it was 102%; with OVCAR-3 ovarian, 109%. The growth with HS 578T breast is 87.8%; in the assay on NCI/ADR-RES ovarian it was 97.8%.
